ChEMBL document CHEMBL4513216, “Probing the Open Global Health Chemical Diversity Library for Multistage-Active Starting Points for Next-Generation Antimalarials” (ACS Infect Dis, 2020)
The campaign covered roughly 68,000 compounds. About 2,700 (4%) showed an effect of 50% or more. The sample holds strong results, similar compounds and a random draw of the others, so the mix is not that of the screen.

Each compound was assayed on Plasmodium berghei (assay: Screen against P. berghei liver stage (PbLuc), transformed with Luciferase, at 2uM). Details: tested at 2 uM.
Format: functional, HepG2

Row | Compound | INHIBITION [%]
1 | Cc1nc(COc2ccc(N(C)S(C)(=O)=O)cc2)sc1C | -26.08
2 | N[C@@H]1CC[C@H](C(=O)NCCn2cc(Cl)cn2)C1 | 61.95
3 | O=C(Cc1ccc2c(c1)OCCO2)NC1CC1 | 23.31
4 | CC(Oc1cc(Cl)cc(Cl)c1)C(=O)NCCS(N)(=O)=O (configuration not stated) | -10.59
5 | Cc1cc(NCCNc2ccc(C#N)cn2)nc(C)n1 | 21.81
6 | CC(C)c1nc2c(n1C)CCN(CC(=O)Nc1cccnc1)C2 | -14.17
7 | CCc1ccc(CN(C)Cc2nc(COc3ccccc3)no2)nc1 | 64.2
8 | c1cnc(N2CCOCC3(CN(Cc4nccs4)CCO3)C2)nc1 (configuration not stated) | 14.39
9 | Cc1cc(CN2C[C@H](N3CCOCC3)[C@@H]3OCCC[C@@H]32)oc1C | -0.23
10 | Cc1nc(N2CCCC2)nc2c1CN(C(=O)NC(C)C)CC2 | 60.05
11 | COc1ccc(-c2cnc(CN3CCCC3Cn3cccn3)o2)cc1 (configuration not stated) | -36.73
12 | COc1c(Cl)cccc1NCc1csc(NC(C)=O)n1 | -49.16
13 | c1ccc(CN2C[C@H]3CC[C@@H](C2)N(Cc2nnc(C4CC4)o2)C3)cc1 | -14.49
14 | CC(C)Nc1cccc(CC2CCN(S(C)(=O)=O)CC2)n1 | 52.82
15 | NCCn1cc(C(=O)NCc2ccccc2Cn2cccn2)nn1 | 62.3
16 | Cc1ccc(CN2CC[C@@H]3O[C@@H](C(=O)N4CCN(C)CC4)C[C@@H]32)cc1 | 41.55
17 | COc1ccc(CNc2c(C)nn(C(C)C)c2C)cc1OC | -4.19
18 | CN(Cc1ncnn1C)C(=O)CCCn1ccc2cc(Cl)ccc21 | 57.23
19 | COC(=O)c1cc2n(n1)CCCN(C(=O)Cc1c[nH]c3ccccc13)C2 | 19.27
20 | CC(C)N1CCC(CC(=O)N2CCN(Cc3nccn3C)CC2)CC1 | 29.41
21 | CN(C)c1ccc(C(=O)N2CCCC(n3cccn3)C2)cn1 (configuration not stated) | 39.54
22 | COc1ccccc1CN(C)C(=O)CN1CC(n2nc(C)cc2C)C1 | 18.15

Row | Compound | INHIBITION [%]
23 | O=C(CCc1cn[nH]c1)N1CCC(C2CCN(c3ncccn3)CC2)C1 (configuration not stated) | 45.48
24 | CC(C)c1nc(C2CCCN2C(=O)c2cnc[nH]2)no1 (configuration not stated) | -66
25 | CC(C)Oc1ncc(C(=O)N2CCc3ccc(O)cc3C2)cc1Cl | 11.33
26 | CN(C)CCN1CC2(CCN(C(=O)c3cnccn3)CC2)OC1=O | -48.69
27 | Cc1nn(C)c(N(C)C)c1CNCCC(=O)NC1CCCC1 | 41.76
28 | CCC(CO)N(Cc1ccc(C(=O)O)cc1)Cc1ccsc1 (configuration not stated) | 2.17
29 | CSC1=Nc2c(cnn2-c2ccc(C)cc2)C2=NCCCN12 | 44.7
30 | CC(C)=CCCC(C)CN1CCC(n2cc(CO)nn2)CC1 (configuration not stated) | 55.66
31 | CCC(CC)c1nnc(NC(=O)N2CCC(C(N)=O)CC2)s1 | 23.45
32 | CNC(=O)c1ccc(N(C)C2CCC2)nn1 | 67.28
33 | COCCCNC(=O)CN(C)C(C)c1nc(C)no1 (configuration not stated) | 35.5
34 | CC(C)[C@H](Nc1nc(C2CCCC2)nc2c1cnn2C)C(N)=O | 23.16
35 | O=C(CC1CCCC1)NCCS(=O)(=O)N1CCN(c2ccccn2)CC1 | -40
36 | c1ccc(-c2ncc(CN3CCCCC3CCn3cccn3)cn2)nc1 (configuration not stated) | 11.38
37 | N#Cc1ccc(F)c(CNc2ccc(F)cc2OCCO)c1 | -17.04
38 | CCc1c(C)nn(CC(=O)NC(C)c2n[nH]c(C)n2)c1C (configuration not stated) | 40.15
39 | CN(C)c1ccc(NC(=O)C2CN(Cc3ccccc3)CCO2)cn1 (configuration not stated) | 12.94
40 | CC(c1nnc(-c2cccs2)o1)N1CCc2cncnc2C1 (configuration not stated) | -9.5
41 | CC(C)(C)c1n[nH]c(C2CN(C(=O)CCc3ccco3)CCO2)n1 (configuration not stated) | 0.74
42 | Cc1cnc(N2CC(C(=O)N3CCOCC3)C3(CCOCC3)C2)nc1 (configuration not stated) | 65.04
43 | O=C(NCCNS(=O)(=O)c1cccc(Cl)c1)C1CCCO1 (configuration not stated) | 1.27
44 | COc1c(C2CCCN2C(=O)c2ccc(C(N)=O)s2)c(C)nn1C (configuration not stated) | -21.71

Row | Compound | INHIBITION [%]
45 | CN1CCCCC1c1ncc2c(n1)CCN(Cc1ccc(Cl)c(F)c1)C2 (configuration not stated) | 56.99
46 | O=C(Cc1cccc(F)c1)NCCNCC1CNc2ccnn2C1 (configuration not stated) | -7.45
47 | COc1cccc(CN2CCc3nc4ccsc4c(=O)n3CC2)c1 | 34.9
48 | Cc1cc2c(cc1Cl)C=CC1(CCN(CC(=O)N3CCCC3)CC1)O2 | -28
49 | CCc1nnc(CSc2ccccn2)o1 | -9.88
50 | c1cncc(-c2ncnc3c2CCN(Cc2cccs2)CC3)c1 | 24.42
51 | CCOc1cccc(C(=O)N2CCN(c3nccc(OC)n3)CC2)c1 | 8.37
52 | O=C(COCCOc1ccccc1)N1CCCC(n2ccnc2)C1 (configuration not stated) | 29.12
53 | COCCn1ccc(NC(=O)Nc2ccncc2)n1 | 1.94
54 | O=C(O)c1nnn(-c2ccccc2F)c1-c1ccncc1 | 37.61
55 | Cc1nc(C)n(CC2CN(CCc3ccccc3Cl)CCO2)n1 (configuration not stated) | -7.08
56 | COc1cccc(-c2cccc(CN3C[C@H]4CC[C@@H](C3)N(C)C4=O)c2)c1 | 56.49
57 | Cc1ncsc1-c1nnc(C2CCN(Cc3cccc(F)c3F)CC2)o1 | 35.56
58 | CCn1cc(-c2cc(-c3cc(CN(C)C)cs3)nc(N)c2C#N)c(C)n1 | 42.48
59 | COCc1nc(C(=O)NS(=O)(=O)c2cc(C)ccc2C)cs1 | 25.74
60 | COCC(=O)N1CCC(c2nccn2CC2CC2)CC1 | -34.68
61 | CCN1CCOCC2(CCCN(C(=O)c3conc3C)C2)C1 (configuration not stated) | 16.67
62 | Cc1cc(Cn2cc(C(C)Cc3ccc4c(c3)OCO4)nn2)n[nH]1 (configuration not stated) | 49.88
63 | CC(O)c1cn(Cc2cccc(C(F)(F)F)c2)nn1 (configuration not stated) | 19.08
64 | CCCN(CC1CC1)S(=O)(=O)c1ccc(NC(C)=O)cc1 | -13.12
65 | CCN(Cc1cccc(F)c1)Cn1nc(C)c2c(C)onc2c1=O | 9.17
66 | COc1ccc(Cl)cc1S(=O)(=O)N(C)CC(=O)Nc1cccnc1 | -66.51

Row | Compound | INHIBITION [%]
67 | CN(Cc1cnn(C)c1)C(=O)NCc1cc(Br)cs1 | 31.78
68 | CCOCCCNC(=O)NCc1c(C)nn(C)c1C | 6.4
69 | COCC1N(C(=O)c2ccco2)C2CCC1(O)CC2 (configuration not stated) | 3.88
70 | CN1CCCC(c2nc3c([nH]2)CC(C)(C)CNC3=O)C1 (configuration not stated) | -3.25
71 | N#CCSCC(=O)NCC1CCCCC1 | -64.85
72 | CC(=O)N1CCOC(c2cncc(CCC(=O)N(C)C)n2)C1 (configuration not stated) | -26.69
73 | CN1CCN(C(=O)c2cc3sccc3n2Cc2ccccc2F)CC1 | -10.78
74 | O=C(C1CCCN1Cc1nc(-c2ccco2)no1)N1CCSCC1 (configuration not stated) | 58.05
75 | O=C(NC[C@H]1OC[C@@H](NC2CCC(F)(F)CC2)[C@@H]1O)N1CCOCC1 | 11.43
76 | Cc1nc(CCCC(=O)Nc2cccc(N3CCNC3=O)c2)cs1 | -33.58
77 | CNC(=O)Cc1ccc(NC(=O)NCc2nc(C)sc2C)cc1 | 45.82
78 | Cc1cccc(C)c1Oc1ncccc1CNC(=O)C1(C)CCCNC1 (configuration not stated) | 50.32
79 | Cc1cc(N2Cc3cnn(CCO)c3C2)nc(-c2ccccc2)n1 | 67.53
80 | OCCNc1nc(Nc2ccccc2)c2nccnc2n1 | 4.64
81 | Fc1ccc(CN2CCCC(c3nccnc3-n3ccnc3)C2)cc1 (configuration not stated) | 50.74
82 | CCOc1cc(CNC(=O)c2cnn(CC)c2C(F)(F)F)ccn1 | -61.54
83 | Nc1nnc(CCNc2ncnc3c2CCN(C(=O)C2CC2)C3)s1 | 11.9
84 | Cn1ncc2c1C(COCC1CC1)CN(Cc1nccs1)C2 (configuration not stated) | -44.9
85 | CCOC(=O)N1CCC(NC(C)c2ccccc2-n2cccn2)CC1 (configuration not stated) | 52.89
86 | COc1cccc(OCCCc2cncc(C(N)=O)c2)c1 | 61.08
87 | O=C(c1ccccn1)N(CCO)Cc1cc(Br)ccc1F | -46.83
88 | CC(C)CCN1CC2(CCN(C3CCCOC3)CC2)OC1=O (configuration not stated) | 57.47

Row | Compound | INHIBITION [%]
89 | CCn1c(C)nnc1SCCNC(=O)Cn1cnc2ccccc2c1=O | 38.67
90 | Cc1cc(CN2CCN(C(=O)CCc3ccco3)CC2)on1 | 19.91
91 | CS(=O)(=O)CCN1CCC(Nc2c(Cl)cccc2C#N)CC1 | -23.01
92 | CNc1cc(C2CCCN2C(=O)c2ccc(=O)[nH]n2)ccn1 (configuration not stated) | 51.88
93 | COc1ccc(C)cc1NC(=O)Cn1nc(C)c(C#N)c1N | 5.32
94 | O=S(=O)(NCCCn1cncn1)c1ccc2c(c1)CCC2 | 54.99
95 | Cc1cc2c(cc1C)OC1(C=C2)CCN(CC(=O)N2CCOCC2)CC1 | 54.2
96 | CN1CCc2[nH]cnc2C12CCN(Cc1ccc(S(C)(=O)=O)cc1)CC2 | 18.54
97 | CC(C)(C)NC(=O)C1(Cc2ccccc2-c2ccncc2)CCOCC1 | 16.55
98 | CC1=Nc2c(c(=O)[nH]n2C(C)C)C(c2ccc3c(c2)OCCO3)S1 (configuration not stated) | -19.21
99 | CCSCCNC(=O)Nc1cc(C(=O)N2CCOCC2)ccc1Cl | -0.24
100 | CN(C)Cc1cnc2n1CCN(C(=O)C1CC=CC1)CC2 | 46.27
101 | COc1ccccc1C(=O)N1Cc2cc(C)ccc2OCC1CN(C)C (configuration not stated) | -71.28
102 | CC(=O)N[C@@H]1CN(C2CCN(c3cccc(C)c3C)CC2)C[C@H]1C(C)C | 29.13
103 | CC(=O)N1CCc2[nH]cnc2C12CCN(C(=O)Cc1cccs1)CC2 | 63.14
104 | CNC(=O)c1ccccc1NCc1ncnn1C | 54.03
105 | FC(F)(F)c1ccnc(N2CCC(c3nccn3CC3CC3)CC2)n1 | -0.62
106 | Cn1cc(CN2CCCC3(CCN(C(=O)c4cnccn4)C3)C2)cn1 (configuration not stated) | -9.96
107 | Cc1cc(CN(C)C2CCCN(Cc3noc(C4CC4)n3)C2)no1 (configuration not stated) | 28.65
